TDP1 cell noCPT: qHTS for Inhibitors of human tyrosyl-DNA phosphodiesterase 1 (TDP1): qHTS in cells in absence of CPT; DT40 Tdp1-/- hTDP1 cells, no CPT, ATP luminescence, 48 h; Potency, µM (highest dose often 46.2 µM), for inactives: at the top dose activity change, negative = growth inhibition, usual class: inhibitors; 15% of 420,000 active; AID 686978, 2013; further: potency means the concentration at half of the fitted maximal effect; nearly all actives have a fitted effect of over 55% in size
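A cellular qHTS used chicken DT40 cells lacking endogenous Tdp1 but carrying stably transfected human TDP1. Compounds were applied without camptothecin, and cell growth kinetics were judged by ATP-dependent luminescence after ≥48 hr.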
IL-1B inflam inh: qHTS for Inhibitors of Inflammasome Signaling: IL-1-beta AlphaLISA Primary Screen | THP-1 LPS/ATP IL-1B secretion, AlphaLISA, 16 h; stronger effect = lower value | activity change, % at 57.5 µM | 4.7% of 360,000 active | AID 743279, 2014; in the data active means activity change below about -50%; inconclusive means mostly about -30% to -49%
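THP-1 cells pretreated 1 hr with compounds (up to 57.5 uM final), then stimulated with LPS (250 ng/mL final) plus ATP (1.25 mM final); secreted IL-1B measured by AlphaLISA after 16 hr, decreased signal indicating inhibition.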
DT40 TDP1 CPT: qHTS for Inhibitors of human tyrosyl-DNA phosphodiesterase 1 (TDP1): qHTS in cells in presence of CPT; chicken DT40 Tdp1-/-;hTDP1 cells + 20 nM CPT, ATP luminescence, 48 h; Potency, µM (highest dose often 46.2 µM), for inactives: top-dose activity change, negative = growth inhibition, actives largely listed as inhibitors; 12% of 420,000 active; further: potency means the concentration at half of the fitted maximal effect; nearly all actives have a fitted effect of over 55% in size
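Chicken DT40 Tdp1-/- cells complemented with human TDP1, 400 cells/well, exposed to compounds plus 20 nM camptothecin for at least 48 h at 37 C; viability read as ATP content by CellTiter-Glo luminescence.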
HT1080 IDH1KD tx: qHTS for induction of synthetic lethality in tumor cells producing 2HG: qHTS for the HT-1080-IDH1KD cell line; HT-1080 IDH1 knockdown viability, ATP luminescence, 48 h; Potency, µM (titrated, usually from 46.1 µM), without a hit: top-dose activity, negative = toxicity, most hits filed as cytotoxic; 2% of 360,000 active;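 further: potency means the concentration at half of the fitted maximal effect; 0% = DMSO wells and -100% = cell-free medium wells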
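In this qHTS, HT-1080 cells depleted of IDH1 are exposed for 48 h at 37 °C to compound titrations. Toxicity is scored from CellTiter-Glo luminescence, with DMSO as full viability and medium alone as none.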
uPA surface inh: qHTS for Inhibitors of Cell Surface uPA Generation; Potency, µM (highest dose often 38.3 µM), without a hit: at the highest dose activity change, negative = inhibition, hits mostly inhibitors; 0.31% of 330,000 active; cell surface uPA generation assay, qHTS; active means well fitted inhibition curve with a large enough effect; inconclusive means small, poorly fitted or top-dose-only effect; inactive means no such curve, though single readings can be large or run the other way; tested in mouse RAW 264.7 cells; further: potency means the concentration at half of the fitted maximal effect; nearly all actives have a fitted effect of over 55% in size
HT1080NT lethal: qHTS for induction of synthetic lethality in tumor cells producing 2HG: qHTS for the HT-1080-NT fibrosarcoma cell line | 1.6% of 360,000 active | Potency, µM (titrated, usually from 46.1 µM), inactives show at the highest dose activity, negative = less viability, usual class: cytotoxic | HT-1080-NT fibrosarcoma viability, CellTiter-Glo ATP luminescence, 48 h;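 further: NT is the 2HG producing partner of a matched IDH1 knockdown line; potency means the concentration at half of the fitted maximal effect; 0% = DMSO-treated cells and -100% = media-only wells without cells; nearly all actives have a fitted effect of over 55% in size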
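Fibrosarcoma NT cells, 750 per well in 5% FBS RPMI, were exposed to compound for 48 hours. Viability: CellTiter-Glo luminescence.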
An asterisk follows results filed as active; ? = inconclusive; / = not tested or not shown; [ ] = remark or other dose. Hits are enriched below; roughly 19% of the tested compounds scored in any of these assays. Unless noted, the call rests on the fitted dose curve; in most records, active means well fitted curve in the direction sought with a large enough effect; inconclusive means small, poorly fitted or top-dose-only effect, or another doubt; inactive means no such curve, though single readings can be large; an effect the other way counts as inactive or inconclusive. Unless noted, on the % scale 0 is the no-effect control and ±100 the full control effect.

SMILES | TDP1 cell noCPT | IL-1B inflam inh | DT40 TDP1 CPT | HT1080 IDH1KD tx | uPA surface inh | HT1080NT lethal
c1ccc(C[n+]2csc3ccccc32)cc1 | 1µM* | -53* | 1µM* | ? | / | ?
CCOC1=C2[C@@H](CN(S(=O)(=O)c3ccc(C)cc3)[C@H]2c2cccs2)[C@H]2C(=O)N(c3ccccc3)C(=O)[C@H]2C1 | ? | 19 | -15% | 5% | / | 6%
Cc1c(C(=O)N/N=C/C(C)C)[nH]c2c([N+](=O)[O-])cccc12 | 23µM* | 80 | 4% | 2.6µM* | -10% | ?
C[C@H](CN1CCCC1)C(=O)c1ccc(C(F)(F)F)cc1 | -4% | / | 6% | / | / | /
CNC(=O)c1ccc(Nc2nc(-c3ccccc3)nc3ccccc23)cc1 | 13µM* | -90* | 16µM* | 18µM* | 0% | 18µM*
C[C@@H](O)C#Cc1ccc2c(c1)O[C@H](CN(C)C(=O)Nc1ccccc1)[C@@H](C)CN([C@@H](C)CO)S2(=O)=O | 33% | 12 | -3% | 11% | / | 5%
COc1ccc(-c2nc(CSCC(=O)N3CCN(c4cccc(C)c4C)CC3)c(C)o2)cc1OC | 23µM* | / | 18µM* | / | / | /
CCS(=O)(=O)c1ncc(Cl)c(C(=O)Nc2ccc(S(=O)(=O)N(C)c3ccccc3)cc2)n1 | 0.65µM* | -103* | 0.73µM* | 3.7µM* | 2% | 2.6µM*
Cc1ccc(C(=O)Nc2ccc(NC(=O)c3ccco3)c(C)c2)cc1 | -18% | -59* | -4% | -2% | -3% | 8%
O=C(Nc1ccccc1C(=O)N/N=C/c1ccncc1)c1ccccc1 | 21µM* | 28 | ? | 9.2µM* | -17% | 21µM*
COc1ccccc1NC(=O)c1cc2c(n(-c3ccc(C)cc3)c1=O)CC(C)(C)CC2=O | 5% | / | -23% | / | / | /
COc1ccc(C(=O)NNc2ncnc3c2cnn3-c2ccc(C)c(Cl)c2)cc1 | 3% | / | -15% | / | / | /
CCc1cccc(NC(=O)CC(c2ccc(OC)cc2)N2Cc3ccccc3C2=O)c1 (configuration not stated) | 16µM* | / | 21µM* | / | / | /
CCCNC(=O)C1(C)CCN(Cc2ccc(Oc3ccccc3)cc2)C1 (configuration not stated) | ? | -4 | ? | ? | / | ?
CCC(=O)Nc1cc(C(=O)OCc2ccc(C(=O)Oc3ccccc3)cc2)ccc1C | ? | 0 | -25% | -2% | -3% | 4%
CC(/C=C/c1ccccc1)=N/NC(=O)c1nc2nc(C)cc(C)n2n1 | ? | -5 | -7% | 6% | 2% | 1%
O=C(NCc1ccccn1)C(=O)Nc1cccc2ccccc12 | -18% | -15 | 4% | 9% | 6% | 27%
COc1cccc(C(=O)Nc2cccc(C(=O)N3CCOCC3)c2)c1 | -1% | 6 | -1% | -3% | -2% | -3%
Cc1ccc(C(C)NC(=S)NCc2ccc(F)cc2)cc1C (configuration not stated) | ? | 9 | ? | 1% | 5% | 6%
Cc1ccc(C)c(C(=O)COc2ncnc3ccccc23)c1 | ? | 28 | 18µM* | -15% | 0% | -24%
Cc1cc(C)n2nc(C(=O)OCC(=O)N3C(C)CCCC3C)nc2n1 (configuration not stated) | -15% | 11 | 26% | 7% | 0% | -1%
CC(C)c1ccc(Nc2nc(Cl)nc(Cl)n2)cc1 | ? | 3 | -14% | -6% | -5% | -6%
O=C1c2ccccc2C(c2nnnn2-c2ccc3ccccc3c2)N1C1CC1 (configuration not stated) | -30% | 77 | -20% | 9% | / | 14%
COc1ccc(C2CCCCC2SCC(=O)O)cc1OC (configuration not stated) | -5% | -1 | -7% | 7% | / | -2%
Cc1ncc2c(c1CNC(=O)c1ccccc1F)CCN(C(=O)c1ccccc1-n1cccn1)C2 | -29% | / | 11%[9.04 µM] | / | / | /

Screens as filed in PubChem BioAssay.
